Key:
Settings in all cases: concentration: 1 μM, replicates: in singlicate; n = 1
PIP5K2C = tested on: T1, PIP5K2C
T1 construct: gene PIP4K2C

PKAC-alpha = tested on: T2, PKAC-alpha
T2 construct: gene PRKACA

PKAC-beta = tested on: T3, PKAC-beta
T3 construct: gene PRKACB

PKMYT1 = tested on: PKMYT1
PKN1 = tested on: PKN1
PKN2 = tested on: PKN2
PLK1 = tested on: PLK1
PLK2 = tested on: PLK2
PLK3 = tested on: PLK3
PLK4 = tested on: PLK4
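Also: KINOMEscan kinase panel screen.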

| Compound | %Inh (PIP5K2C) [%] | %Inh (PKAC-alpha) [%] | %Inh (PKAC-beta) [%] | %Inh (PKMYT1) [%] | %Inh (PKN1) [%] | %Inh (PKN2) [%] | %Inh (PLK1) [%] | %Inh (PLK2) [%] | %Inh (PLK3) [%] | %Inh (PLK4) [%] |
| --- | --- | --- | --- | --- | --- | --- | --- | --- | --- | --- |
| CCC(CC)(CC)n1cnc2c(N)ncnc21 [SKF-97620] | 0 | 11 | 14 | 2 | 0 | 0 | 45 | 32 | 21 | 7 |
| NC(=O)c1sc(-n2cnc3ccccc32)cc1OCc1ccccc1F [GSK1024306] | 8 | 21 | 2 | 0 | 60 | 0 | 99.8 | 99 | 98.8 | 0 |
| CC(C)N1CCC(n2cnc(-c3ccc(F)cc3)c2-c2ccnc(N)n2)CC1 [SB-223132] | 62 | 0 | 22 | 0 | 0 | 0 | 0 | 0 | 0 | 0 |
| OCCOCCn1ccc2ncnc(Nc3ccc(Oc4cccc(Cl)c4)c(Cl)c3)c21 | 30 | 0 | 0 | 0 | 13 | 0 | 0 | 0 | 0 | 0 |
| C[C@H]1CC[C@@H](C(=O)Nc2ccccc2)CN1c1cc(-c2ccc3c(N)n[nH]c3c2)nc(N)n1 [GSK2283293] | 15 | 0 | 0 | 0 | 0 | 0 | 0 | 4 | 0 | 0 |

Source: PMC5540273 (PLoS ONE, 2017)
